Screening results (PubChem)
D2 ag-1: agonists of human D2 dopamine receptor (beta-arrestin). P14416. DiscoveRx PathHunter D2 beta-arrestin, luminescence, 90 min; 100% = 57 uM dopamine signal. activation, % (test concentration not listed). hit rate 0.084% among 360,000; in the data active = activation above about 40%; inconclusive = between about 15% and that limit
Target sequence (P14416 whole entry, looked up): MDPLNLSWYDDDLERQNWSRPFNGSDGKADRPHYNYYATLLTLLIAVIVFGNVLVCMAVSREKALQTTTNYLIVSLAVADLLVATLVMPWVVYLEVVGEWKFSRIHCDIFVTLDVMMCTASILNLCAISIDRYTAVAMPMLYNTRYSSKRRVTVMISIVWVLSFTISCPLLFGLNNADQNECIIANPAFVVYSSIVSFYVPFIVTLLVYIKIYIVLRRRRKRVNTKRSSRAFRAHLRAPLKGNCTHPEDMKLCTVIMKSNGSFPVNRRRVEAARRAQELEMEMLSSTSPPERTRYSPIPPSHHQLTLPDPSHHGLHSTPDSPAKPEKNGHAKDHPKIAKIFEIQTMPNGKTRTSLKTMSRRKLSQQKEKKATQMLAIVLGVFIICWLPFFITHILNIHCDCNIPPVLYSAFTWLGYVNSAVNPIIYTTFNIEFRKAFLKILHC
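Agonist mode: compounds alone added to overnight-plated D2 PathHunter cells for 90 min at 37 C, with 57 uM final dopamine (EC100) defining full response. Beta-arrestin recruitment detected by chemiluminescent reagent, read after 1 h at ambient temperature.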
D2 PAM-1: human D2 receptor positive allosteric modulation | DiscoveRx D2 beta-arrestin cells, luminescence, 90 min; 100% = 57 uM dopamine signal | P14416 | potentiation, % (test concentration not listed) | hit rate 0.23% among 360,000; in the data active = potentiation above about 50%; inconclusive = mostly about 30% to 49%
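PathHunter D2 cells, attached overnight at 37 deg C, received compound in DMSO plus dopamine at EC20 (50 nM final) for 90 min at 37 deg C. Beta-arrestin recruitment was read as luminescence after 1 h with detection reagent at ambient temperature.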
D2 PAM-2: positively modulates the human D2 dopamine receptor allosterically | P14416 | HEK293 T-REx D2, calcium flux, EC20 dopamine potentiation | potentiation, % at 10 µM | hit rate 0.34% among 340,000 | AID 485347;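 active = potentiation over 3 SD above the plate norm, cut at about 30% in these data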; also: 0% is about no effect
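Tetracycline-induced Hek293 Trex D2 cells, force-coupled to calcium, loaded with no-wash calcium dye. Compound added with 180 s kinetic read for agonism, then EC20 dopamine and a further 180 s read for potentiation.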
D2 ag-2: D2 dopamine receptor (human) agonism; activation, % at 2 µM; AID 485358; HEK293 T-REx D2 cells, calcium flux agonist mode; hit rate 0.53% among 340,000; P14416;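 active = activation over 3 SD above normal in the single-dose calcium agonist read, cut at about 30% in these data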; also: 0% is about no effect
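Calcium-flux readout, 1 cycle/sec over 180 s following compound pin transfer, in inducible HEK293 Trex D2 cells (force-coupled); dopamine controls included. Positive calcium responses during this window marked compounds as potential agonists.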
D2 antag: antagonists of human D2 dopamine receptor. inhibition, % at 10 µM. HEK293 TREx D2 cells, calcium flux, dopamine EC80. P14416. hit rate 2% among 340,000; in the data active = inhibition above about 30%; inactive = below that, where a call was filed; also: 0% is about no effect
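Inhibition of EC80 dopamine-driven calcium flux, recorded kinetically, defines activity here; cells are a tetracycline-induced HEK293 T-REx line expressing force-coupled D2.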
Active calls of the source: *; ? = inconclusive; · = no result given. A selection: hits, their analogues and other compounds. The true share with any hit is near 2.4%.

SMILES	D2 ag-1	D2 PAM-1	D2 PAM-2	D2 ag-2	D2 antag
Cc1cccc(/C(N)=N/OC(=O)c2ccc3c(c2)OCO3)c1	?	57*	5	1	-9
Cc1ccc(NC(=O)C2CCN(S(=O)(=O)c3c(C)noc3/C=C/N(C)C)CC2)cc1	-1	-12	4	1	-29
Cc1ccc(NC(=O)c2c(C)oc3ncn(CC(C)C)c(=O)c23)nc1	·	·	·	0	·
CC1CC(C)CN(CCCNC(=O)Cn2ncc3c(=O)oc4ccccc4c32)C1 (stereo unspecified)	-9	-11	-6	1	4
Cc1ccc(CCNC(=O)C2CC(=O)N(C3CCCCC3)C2)cc1 (stereo unspecified)	-2	-7	-5	1	3
COc1ccc(OC)c(CCNC(=O)CN2C(=O)CC(C)(C)S(=O)(=O)c3ccccc32)c1	1	-3	34*	0	-1
COC(c1ccccc1)c1nnc(CCC(=O)N2CCCCCCC2)o1 (stereo unspecified)	1	3	7	-1	-16
CC(C)(C)OC(=O)NCCCCCNC(=O)c1nc[nH]c1C(=O)NCC(=O)OCc1ccccc1	?	52*	·	·	·
CC(=O)Nc1ccc(NC(=O)CSc2nccn2Cc2ccc3c(c2)OCO3)cc1	·	·	-7	·	·
CCc1ccc2nc(N(CCCN(C)C)C(=O)c3ccc(S(=O)(=O)N4CCCc5ccccc54)cc3)sc2c1	-7	-11	11	2	3
COc1ccc(NS(=O)(=O)c2ccc(NC(=O)c3ccccn3)cc2)cc1	13	0	73*	0	-1
COc1ccc(Nc2oc(/C=C/c3cccc(OC)c3)nc2C#N)cc1	·	·	12	-1	·
CC(=O)c1ccc2noc(-c3ccccc3)c2c1	?	?	22	1	-6
COc1ccc(Cn2c(C(=O)O)c(CNCc3ccc(C)o3)c3ccc(OC)cc32)cc1	·	·	1	1	·
COC(=O)C1=CN(CC2CCCO2)C=C(C(=O)OC)C1c1ccccc1C(F)(F)F (stereo unspecified)	-1	12	6	0	43*
Cc1ccc(C)c(Nc2c(F)c(F)c(F)c(F)c2C(=O)O)c1	4	13	32*	0	-2
COc1cccc(N2CCN(C(=O)c3cccn3-c3nnc(N4CCCC4)s3)CC2)c1	·	·	-1	-1	·
CSCCC(N=C1NS(=O)(=O)c2ccccc21)C(=O)NCCc1ccccc1 (stereo unspecified)	-1	-27	-22	1	42*
COc1cc(C2=Nc3ccc(Br)cc3C(c3ccccc3)N2CC(=O)NN)cc(OC)c1OC (stereo unspecified)	-5	-22	-15	1	86*
Cc1cccc(Cn2nnc3c2C(=O)c2ccccc2C3=O)c1	7	71*	22	1	-16
CCc1cnc2c(c1SCC(=O)Nc1ccc(Cl)cc1)c(=O)n(C)c(=O)n2C	·	·	-1	0	·
O=C(CN1CCN(c2ccccc2O)CC1)Nc1ccc2c(c1)CCC2	0	-16	-23	-1	67*
CCn1c(=O)c2cc(C(=O)N(C)c3cc(C)ccc3C)sc2c2ccccc21	·	·	6	·	·
Oc1ccc(/C=N/N2CCOCC2)c(O)c1O	?	54*	-3	·	·
COc1ccc(OC)c(CNC(=O)c2nn(-c3ccc(OC)c(Cl)c3)c(=O)c3c2c2ccccc2n3C)c1	·	·	5	-1	·
SMILES	D2 ag-1	D2 PAM-1	D2 PAM-2	D2 ag-2	D2 antag
CCOc1ccc(-c2nc3c(C#N)c[nH]n3c2NC2CCCC2)cc1	·	·	-4	·	·
Cc1ccc(/C=C/c2onc(C)c2S(=O)(=O)N2CCC(C(=O)N3CCCCC3)CC2)cc1	-4	0	-14	-1	34*
CCC(=O)c1ccccc1OCCCN1CCC(Cc2ccccc2)CC1	1	-11	-34	0	97*
COc1cc(/C=C2/C(=O)CNC2=O)ccc1O	-1	-1	-18	37*	3
O=C(C1CC1)N(Cc1ccco1)c1nc(-c2ccccc2)cs1	0	2	30*	0	4
CC1=C(C)CC(C(=O)Nc2nc(-c3ccc(C)cc3C)c(C)s2)C(C(=O)O)C1 (stereo unspecified)	4	60*	-5	0	-8
CCOc1ccc(C2C(=O)N(C3CCCCCC3)CC(=O)N2CCc2ccc(Cl)cc2)cc1OC (stereo unspecified)	·	·	15	1	·
Cc1cc(C)cc(-n2ccn(CC(=O)Nc3ccccc3C(F)(F)F)c(=O)c2=O)c1	·	·	-2	1	·
CC1CC(C)CN(CCOc2ccccc2-c2ccccc2)C1 (stereo unspecified)	-1	-36	-29	-1	79*
COc1ccc(NC(=O)C/C(C)=N/NC(=O)c2ccccn2)c(OC)c1	5	-5	30*	-1	15
COc1ccccc1CNc1cc(-c2ccccc2)nc2nncn12	·	·	12	-1	·
CCOc1ccc(OCC)c(NC(=O)CCC(=O)N2CCOc3ccccc32)c1	·	·	6	·	·
COc1ccc(OCC(=O)OCC(=O)NCc2ccco2)cc1	-4	-5	-5	1	2
C=CCOC(=O)c1cc(-c2ccc(/C=C3\C(=O)NC(=O)C(C#N)=C3C)o2)ccc1Cl	-1	2	-4	0	-14
Cc1cc(-c2nn(-c3ccccc3F)cc2CN2CCC(C(N)=O)CC2)c(C)s1	-3	-27	-19	0	-1
COc1ccc(C(=O)N2CCN(S(=O)(=O)c3ccc(F)cc3)CC2)cc1OC	7	-2	0	0	39*
COc1ccccc1NC(=O)C(C)OC(=O)C1CC(=O)N(c2ccc3c(c2)OCCO3)C1 (stereo unspecified)	-3	63*	-5	-1	15
N#C/C(=C\c1ccncc1)c1nc2ccccc2[nH]1	9	21	3	2	-6
O=C1S/C(=C/c2ccc(N3CCOCC3)o2)C(=O)N1Cc1ccc(F)cc1	-2	2	-9	20	4
CCOC(=O)CCNCC1COc2ccccc2O1 (stereo unspecified)	-2	-29	-20	17	1
Cc1ccc(-c2onc3ccc(C4(C)OCCO4)cc23)cc1	13	69*	·	·	·
O=C1CC(N2CCC(c3nc4ccccc4s3)CC2)C(=O)N1 (stereo unspecified)	-6	-21	·	-1	33*
CCOC(=O)c1ccc(NC(=O)CCCc2nc(-c3ccccc3Cl)no2)cc1	·	·	-3	1	·
COc1ccc(-n2c(SCC(=O)N3CCOCC3)nc(O)c(Cc3ccccc3)c2=O)cc1	-3	-10	-3	1	43*
N/C(Cc1ccc(Cl)cc1)=N\OC(=O)c1ccc2ccccc2c1	?	168*	6	0	-19
COc1cccc(/C=N/NC(=O)CN2CC(c3ccccc3)CC2=O)c1OC (stereo unspecified)	-6	-15	-28	-1	38*
COc1cccc(CSc2nc3n(n2)C(CC(C)C)C(C(=O)Nc2ccccc2OC)=C(C)N3)c1 (stereo unspecified)	·	·	·	0	·
CCCOc1ccc(Nc2nc(SC)ncc2C(=O)OCC)cc1	·	·	24	0	·
O=C(CCn1cnnn1)Nc1ccc(F)cc1	-4	-2	-4	2	32*
